Experiment: Her2 expression decrease, cell viability multiplex – SKBR3 breast tumor cells, AlphaScreen, ATP viability, primary screen (AID 461);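 further: percent of carrier control wells set as 100% viability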
Settings: SKBR3 Her2 protein level, 18-24 h, measured here: SKBR3 viability, ATP luminescence, at 10 µM

| Compound | viability [%] |
| --- | --- |
| O=C(NCCO)c1scc2c1OCCO2 | 104 |
| CN(c1ccccc1)S(=O)(=O)c1ccc(C(=O)OCC(=O)NCc2ccco2)cc1 | 95.5 |
| Clc1ccc(SCCn2ccnc2)cc1 | 96 |
| CC(C)(CO)NC(=O)CCCOc1ccc(Cl)cc1Cl | 97 |
| Cc1ccccc1NC(=O)CSc1nc(N)c(C#N)c(-c2cccs2)c1C#N | 115 |
| CCN(CC)C(=O)CSc1nc2ccc(NC(=O)CSc3nccn3C)cc2s1 | 88.5 |
| Cc1cc(Oc2ccccc2)nc(-c2ccccc2)n1 | 100 |
| COc1ccc(S(=O)(=O)CCC(=O)O)cc1 | 96.5 |
| O=C(Nc1ccc(OC(=O)c2ccco2)cc1)c1ccco1 | 96.5 |
| CCCc1nnc(SCC(=O)N2CCOCC2)n1Cc1ccco1 | 126 |
| Cc1ccc(S(=O)(=O)N2CCC(C(=O)N3CCC[C@H]3C(=O)NCc3ccccc3)CC2)cc1 | 117 |
| C=C(C)Cn1c(N2CCN(CC)CC2)nc2c1c(=O)[nH]c(=O)n2C | 99.5 |
| Cc1cc2oc(=O)cc(CN3CCN(Cc4ccc5c(c4)OCO5)CC3)c2cc1C | 96.5 |
| Cn1c(=O)c(C(=O)Nc2cccnc2)c(O)c2ccccc21 | 81 |
| C=Cn1c(C(=O)O)cc(CC)c1-c1ccccc1 | 96 |
| COc1ccccc1N1C(=O)CC(Sc2nc(C)cc(C)n2)C1=O (stereo not given) | 87 |
| COc1cccc(NC(=O)NC2(C(F)(F)F)Oc3ccccc3O2)c1 | 91.5 |
| CCOC(=O)Nc1ccc2c(c1)N(C(=O)CN(CC)CC)c1ccccc1C=C2 | 87.5 |
| O=C1C(Cl)=C(N2CCOCC2)C(=O)N1CCc1ccccc1 | 104 |
| CCN(CCCNC(=O)CCNC(=O)Cn1ccc2ccccc2c1=O)c1ccccc1 | 97.5 |

| Compound | viability [%] |
| --- | --- |
| O=C(Nc1cccc2ccccc12)N1CCOCC1 | 119 |
| O=C1C(Cl)=C(N2CCCCC2)C(=O)N1c1ccccc1Cl | 106 |
| CCC1(c2ccc(F)cc2)NC(=O)N(CC(=O)c2ccc[nH]2)C1=O (stereo not given) | 110 |
| Nn1c(SCC(=O)Nc2ccc(F)cc2)nnc1-c1cccnc1 | 90.5 |
| CC1=C(C(N)=O)C(c2cccnc2)n2nc(SCc3ccccc3Cl)nc2N1 (stereo not given) | 79 |
| COc1cc2c(cc1OC)C(c1cccnc1)CC(=O)N2 (stereo not given) | 106 |
| CC(=O)c1cccc(NC(=O)c2ccc(NS(C)(=O)=O)cc2)c1 | 118 |
| CCC(C)(C)n1nnnc1C(c1ccc(OC)c(OC)c1)N1CCN(c2ccc(F)cc2)CC1 (stereo not given) | 80 |
| Cc1cccc(C)c1NC(=O)CS(=O)CC(=O)NC1CCCc2ccccc21 (stereo not given) | 96.5 |
| COc1ccccc1-c1cn[nH]c(=S)n1 | 101 |
| COc1ccc(S(=O)(=O)N2CCOCC2)cc1C(=O)Nc1cc(C)on1 | 102 |
| Cc1cc(C(=O)OCCO)c(C#N)c(N)n1 | 92 |
| CCOC(=O)c1nnc(-c2ccccc2)o1 | 101 |
| COCC(=O)Nc1sc2c(c1C(=O)OC)C(C(=O)OC)CC2 (stereo not given) | 75.5 |
| Cc1oc(-c2ccc(Cl)cc2)nc1CS(=O)CC(=O)NCCCN(C)C1CCCCC1 (stereo not given) | 91.5 |
| Cn1c(=O)c(-c2ccccc2)nn2c3ccccc3nc12 | 82.5 |
| CCN1CCN(c2ncnc3c2oc2nc(C)c4c(c23)CC(C)(C)OC4)CC1 | 91.5 |
| CCn1c(=O)cc(SCC(=O)Nc2cccnc2)c2ccccc21 | 91.5 |
| COCCCNS(=O)(=O)c1ccc2c(c1)CCN2C(C)=O | 97 |
| CCN(CC)S(=O)(=O)c1ccc(Cl)c(C(=O)OC)c1 | 97 |
